From PubChem BioAssay (Tox21)
Where “and” joins values, the source holds several entries; their conditions need not be identical. Identical values can stand only once. Values without a mark were called inactive. Results filed as inconclusive are left out. Where a call stands in place of a potency, no number is given. Calls of active or inactive are those of the source. Unless noted, calls follow the shape of the dose curve; as a rule, active = well fitted curve in the direction sought with a large enough effect in the repeat runs; inconclusive = weak or mixed curves; inactive = no such curve, though single readings can be large; an effect the other way counts as inactive or inconclusive.

Legend:
[1] = qHTS assay to identify small molecule agonists of the androgen receptor (AR) signaling pathway in the presence of an antagonist - cell viability counter screen (AID 1259379); conditions: MDA-kb2 viability, CellTiter-Fluor, 16 h; series mostly up to 92.4 µM; also: nearly all actives have a fitted effect of over 25% in size; also: potency is read from the fitted curve at half-maximal effect
Summary of the method: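 Fluorescence from CellTiter-Fluor, added after 15 hr and read 1 hr later, gave cell viability. Cells were MDA-kb2 exposed to compounds (15 concentrations) in the presence of 3.0uM nilutamide at 37C, 0% CO2.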

[2] = qHTS assay to identify small molecule agonists of the estrogen receptor beta (ER-beta) signaling pathway - cell viability counter screen (AID 1259380); conditions: ER-beta-bla HEK293T viability, CellTiter-Glo luminescence, 16 h; series mostly up to 92.4 µM; also: nearly all actives have a fitted effect of over 30% in size; also: potency is read from the fitted curve at half-maximal effect
Summary of the method: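 Same-well viability counter screen. Cells: ER-beta-UAS-bla HEK293T, plated 6 hr before compound, in 2% charcoal-stripped FBS. Compound exposure 16 hr, 37C; viability by CellTiter-Glo luminescence after 30 min at room temperature.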

[3] = biological target: Androgen receptor (Homo sapiens) (UniProt P10275); assay: qHTS assay to identify small molecule agonists of the androgen receptor (AR) signaling pathway in the presence of an antagonist (AID 1259381; calls by dose curve; also: nearly all actives have a fitted effect of over 15% in size); conditions: MDA-kb2 MMTV-luciferase, AR agonist + nilutamide, 16 h; series mostly up to 92.4 µM
Summary of the method: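 Cells are MDA-kb2 (human breast carcinoma, MMTV-luc, AR/GR responsive). Nilutamide is present at 3.0uM final throughout; compounds are added at 15 concentrations and incubated 16hr at 37C before ONE-Glo luminescence detection.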

[4] = qHTS assay to identify small molecule antagonists of the estrogen receptor beta (ER-beta) signaling pathway - cell viability counter screen (AID 1259382); conditions: ER-beta-UAS-bla HEK293T viability, CellTiter-Glo luminescence, 16 h; series mostly up to 92.4 µM; also: nearly all actives have a fitted effect of over 55% in size; also: potency is read from the fitted curve at half-maximal effect
Summary of the method: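 Following a 6 hr plating period, HEK293T cells carrying a UAS-driven beta-lactamase reporter under ER-beta control received compounds and 1nM E2 (final). After 16 hr at 37C and 2 hr substrate loading, CellTiter-Glo luminescence indicated viability.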

[5] = biological target: Estrogen receptor (Homo sapiens) (UniProt P03372); assay: qHTS assay to identify small molecule agonists of the estrogen receptor alpha (ER-alpha) signaling pathway in the presence of an antagonist (AID 1259383; calls by dose curve; also: top concentration of the series differs between compounds; nearly all actives have a fitted effect of over 15% in size); conditions: VM7Luc4E2 cells, ERE-luciferase, +ICI-182,780, 22 h; series mostly up to 92.4 µM
Summary of the method: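 Cells are hormone-deprived for 5 days (charcoal-stripped FBS, no phenol red), plated for 24hr, spiked with 10.0nM ICI-182,780, then dosed at 15 concentrations. After 22hr at 37C, ONE-Glo luminescence reports ERE-luciferase activity.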

[6] = qHTS assay to identify small molecule agonists or antagonists of the thyroid stimulating hormone receptor (TSHR) signaling pathway - wild type cell line counter screen (AID 1259384; calls by dose curve); conditions: HEK293 wild type, cAMP HTRF counter-screen, stronger effect = higher value; series mostly up to 92.4 µM
Summary of the method: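 Counter screen in untransfected Hek293: compounds (15-point titration, triplicate) plus phosphodiesterase inhibitor Ro20-1724 added after 18 h plating; 30 min RT. Intracellular cAMP via competitive d2/cryptate immunoassay, 1 h incubation.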

[7] = qHTS assay to identify small molecule agonists of the estrogen receptor alpha (ER-alpha) signaling pathway in the presence of an antagonist - cell viability counter screen (AID 1259386); conditions: VM7Luc4E2 viability, CellTiter-Fluor fluorescence, 22 h; series mostly up to 92.4 µM;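 also: cells exposed to compounds for 22 h at 37 °C before the viability read; nearly all actives have a fitted effect of over 30% in size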; also: potency is read from the fitted curve at half-maximal effect
Summary of the method: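 Cells are starved of estrogens for 5 days in charcoal-stripped serum, seeded for 24hr and co-treated with ICI-182,780 (10.0nM final) and test compounds. After 22hr at 37C, viability is read as CellTiter-Fluor fluorescence.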

[8] = qHTS assay to identify small molecule antagonists of the progesterone receptor (PR) signaling pathway - cell viability counter screen (AID 1346798); conditions: PR-UAS-bla HEK293T viability, CellTiter-Glo luminescence, 16 h; series mostly up to 92.4 µM; also: nearly all actives have a fitted effect of over 50% in size
Summary of the method: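 Measures cytotoxicity in parallel with the PR antagonist reporter read: HEK293T PR-UAS-bla cells get compound and R5020 for 16 hr, and remaining viable cells are quantified by CellTiter-Glo luminescence.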

[9] = qHTS assay to identify small molecule antagonists of the TGF-beta/Smad signaling pathway - cell viability counter screen (AID 1346824); conditions: SBE-bla HEK293T viability, CellTiter-Glo luminescence; series mostly up to 76.8 µM; also: nearly all actives have a fitted effect of over 50% in size; also: potency is read from the fitted curve at half-maximal effect
Summary of the method: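 Cytotoxicity counter-screen run in the same wells as the beta-lactamase Smad reporter read: CellTiter-Glo luminescence after 30 min at room temperature. HEK 293T SBE-bla cells had 5 hr compound exposure at 37 C with TGF-beta1 (0.25 ng/mL stock).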

[10] = qHTS assay to identify small molecule agonists of the TGF-beta/Smad signaling pathway - cell viability counter screen (AID 1346829); conditions: SBE-bla HEK293T viability, CellTiter-Glo luminescence, 5 h; series mostly up to 76.8 µM; also: nearly all actives have a fitted effect of over 45% in size; also: potency is read from the fitted curve at half-maximal effect
Summary of the method: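 Luminescence from CellTiter-Glo, read after a 30 min room-temperature incubation, gives cell viability of SBE-bla HEK 293T cells treated 5 hr with compounds at 37 C.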

[11] = biological target: Thyrotropin-releasing hormone receptor (Homo sapiens) (UniProt P34981); assay: qHTS assay to identify small molecule antagonists of the thyrotropin-releasing hormone receptor (TRHR) signaling pathway (AID 1346877; active = well fitted inhibition curve with a large enough effect in the repeat runs, not every such curve was filed as active; also: potency is read from the fitted curve at half-maximal effect); conditions: TRHR-HEK293, TRH-induced calcium fluorescence, antagonist mode; series mostly up to 51.3 µM
Summary of the method: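 Cells (TRHR-HEK293) are plated and kept 18 h at 37 °C/5% CO2. A calcium-sensitive dye is added for 2 h, compound follows for 5 min at room temperature, and TRH is then given at 1 nM final.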

[12] = biological target: Thyrotropin-releasing hormone receptor (Homo sapiens) (UniProt P34981); assay: qHTS assay to identify small molecule agonists of the thyrotropin-releasing hormone receptor (TRHR) signaling pathway (AID 1346891; calls by dose curve; also: potency is read from the fitted curve at half-maximal effect;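 as to activation: HEK293 cells expressing TRHR with calcium dye readout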); conditions: TRHR-HEK293 calcium fluorescence, agonist mode; series mostly up to 57.6 µM
Summary of the method: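 Overnight-plated (18 h, 37 °C, 5% CO2) TRHR-Hek293 cells; 2 h calcium dye at 37 °C; compound in DMSO; 3-min kinetic fluorescence read.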

[13] = biological target: Thyrotropin receptor (Homo sapiens) (UniProt P16473); assay: qHTS assay to identify small molecule antagonists of the thyroid stimulating hormone receptor (TSHR) signaling pathway (AID 1259385; calls by dose curve; also: nearly all actives have a fitted effect of over 20% in size); conditions: TSHR-HEK293 cAMP HTRF, TSH-stimulated antagonist mode; series mostly up to 92.4 µM
Summary of the method: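 Antagonist mode: compound-treated TSHR-expressing HEK293 cells were stimulated with 1.5 ng/mL TSH (final) in presence of Ro20-1724 for 30 min at RT. HTRF cAMP detection after 1 h; each compound tested at 15 concentrations, triplicate.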

[14] = biological target: Progesterone receptor (Homo sapiens) (UniProt P06401); assay: qHTS assay to identify small molecule agonists of the progesterone receptor (PR) signaling pathway (AID 1346784; calls by dose curve; also: nearly all actives have a fitted effect of over 30% in size); conditions: PR-UAS-bla HEK293T, beta-lactamase FRET ratio, 16 h; series mostly up to 92.4 µM
Summary of the method: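 Seed PR-UAS-bla HEK 293T cells (2% charcoal-stripped FBS), incubate 6 hr at 37C; add compounds in DMSO, 16 hr at 37C; add LiveBLAzer B/G substrate, 2 hr RT; read fluorescence intensity.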

[15] = biological target: Progesterone receptor (Homo sapiens) (UniProt P06401); assay: qHTS assay to identify small molecule antagonists of the progesterone receptor (PR) signaling pathway (AID 1346795; active = well fitted inhibition curve with a large enough effect in the signal ratio in the repeat runs, not every such curve was filed as active; the % refers to the signal ratio; also: potency is read from the fitted curve at half-maximal effect); conditions: PR-UAS-bla HEK293T, beta-lactamase FRET ratio, 16 h; series mostly up to 92.4 µM
Summary of the method: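 Screening used a GripTite HEK293T line with PR-responsive UAS-beta-lactamase. Cells were challenged with compound in the presence of 1 nM R5020 final for 16 hr at 37C; B/G FRET substrate, 2 hr room temperature, fluorescence.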

[16] = qHTS assay to identify small molecule agonists of the progesterone receptor (PR) signaling pathway - cell viability counter screen (AID 1346799; calls by dose curve; also: nearly all actives have a fitted effect of over 45% in size; also: potency is read from the fitted curve at half-maximal effect); conditions: PR-UAS-bla HEK293T viability, CellTiter-Glo luminescence, 16 h; series mostly up to 92.4 µM
Summary of the method: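 Using the same plates as the PR reporter screen, HEK293T PR-UAS-bla cells received compounds for 16 hr at 37C and were then lysed with CellTiter-Glo; luminescence was read 30 min later at room temperature.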

[17] = qHTS assay to identify small molecule agonists of the TGF-beta/Smad signaling pathway (AID 1346859; active = well fitted activation curve with a large enough effect in the signal ratio in the repeat runs, not every such curve was filed as active; the % refers to the signal ratio); conditions: SBE-bla HEK293T, TGF-beta/Smad beta-lactamase reporter, 5 h; series mostly up to 76.8 µM
Summary of the method: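 Beta-lactamase reporter activity downstream of Smad binding elements was measured in stably transfected HEK 293T cells; compounds were incubated for 5 hr, substrate for 2 hr at room temperature.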

[18] = Human pregnane X receptor (PXR) small molecule agonists, qHTS cell viability counter screen (AID 1346977); conditions: PXR-Luc HepG2 viability, CellTiter-Fluor, 24 h; series mostly up to 92.4 µM; also: nearly all actives have a fitted effect of over 50% in size; also: potency is read from the fitted curve at half-maximal effect
Summary of the method: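 After a 5hr pre-incubation, PXR-Luc HepG2 cells received compounds plus positive control in DMSO and were kept 24hr at 37C. Cell viability was quantified by fluorescence from CellTiter-Fluor added for the final hour.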

[19] = biological target: Estrogen receptor beta (Homo sapiens) (UniProt Q92731); assay: qHTS assay to identify small molecule antagonists of the estrogen receptor beta (ER-beta) signaling pathway (AID 1259378; active = well fitted inhibition curve with a large enough effect in the signal ratio in the repeat runs, not every such curve was filed as active; the % refers to the signal ratio; also: potency is read from the fitted curve at half-maximal effect); conditions: ER-beta-UAS-bla HEK293T, beta-lactamase FRET ratio, 16 h; series mostly up to 92.4 µM
Summary of the method: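 Antagonist mode: compounds added to beta-lactamase reporter HEK293T ER-beta-UAS cells stimulated with E2 (1nM final), 16 hr at 37C. LiveBLAzer B/G FRET substrate, 2 hours room temperature, fluorescence read-out.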

Chain of Androgen receptor (Homo sapiens) (P10275 whole entry, looked up): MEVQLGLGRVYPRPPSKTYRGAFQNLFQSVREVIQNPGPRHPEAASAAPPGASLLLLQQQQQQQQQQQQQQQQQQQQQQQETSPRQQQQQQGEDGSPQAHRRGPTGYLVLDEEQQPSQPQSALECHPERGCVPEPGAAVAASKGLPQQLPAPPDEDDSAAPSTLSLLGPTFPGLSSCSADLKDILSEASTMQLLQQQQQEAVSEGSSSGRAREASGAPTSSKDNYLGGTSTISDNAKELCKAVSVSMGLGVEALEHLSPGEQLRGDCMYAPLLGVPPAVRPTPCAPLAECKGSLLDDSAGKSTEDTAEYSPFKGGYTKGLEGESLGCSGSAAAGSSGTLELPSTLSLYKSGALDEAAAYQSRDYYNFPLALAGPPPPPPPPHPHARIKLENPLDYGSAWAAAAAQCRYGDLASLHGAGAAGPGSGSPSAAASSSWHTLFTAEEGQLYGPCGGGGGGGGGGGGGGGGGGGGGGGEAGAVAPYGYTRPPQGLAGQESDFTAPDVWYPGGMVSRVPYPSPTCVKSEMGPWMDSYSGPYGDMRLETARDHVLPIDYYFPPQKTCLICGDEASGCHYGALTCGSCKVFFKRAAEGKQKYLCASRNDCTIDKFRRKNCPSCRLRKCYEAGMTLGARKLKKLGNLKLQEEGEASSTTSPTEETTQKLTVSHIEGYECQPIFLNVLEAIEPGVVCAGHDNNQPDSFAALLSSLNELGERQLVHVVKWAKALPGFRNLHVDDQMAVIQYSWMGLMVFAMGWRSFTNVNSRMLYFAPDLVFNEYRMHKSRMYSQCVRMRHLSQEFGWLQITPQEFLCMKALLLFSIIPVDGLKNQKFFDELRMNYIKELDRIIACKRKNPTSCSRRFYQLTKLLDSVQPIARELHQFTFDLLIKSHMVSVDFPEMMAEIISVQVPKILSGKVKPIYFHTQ
Chain of Thyrotropin receptor (Homo sapiens) (P16473 whole entry, looked up): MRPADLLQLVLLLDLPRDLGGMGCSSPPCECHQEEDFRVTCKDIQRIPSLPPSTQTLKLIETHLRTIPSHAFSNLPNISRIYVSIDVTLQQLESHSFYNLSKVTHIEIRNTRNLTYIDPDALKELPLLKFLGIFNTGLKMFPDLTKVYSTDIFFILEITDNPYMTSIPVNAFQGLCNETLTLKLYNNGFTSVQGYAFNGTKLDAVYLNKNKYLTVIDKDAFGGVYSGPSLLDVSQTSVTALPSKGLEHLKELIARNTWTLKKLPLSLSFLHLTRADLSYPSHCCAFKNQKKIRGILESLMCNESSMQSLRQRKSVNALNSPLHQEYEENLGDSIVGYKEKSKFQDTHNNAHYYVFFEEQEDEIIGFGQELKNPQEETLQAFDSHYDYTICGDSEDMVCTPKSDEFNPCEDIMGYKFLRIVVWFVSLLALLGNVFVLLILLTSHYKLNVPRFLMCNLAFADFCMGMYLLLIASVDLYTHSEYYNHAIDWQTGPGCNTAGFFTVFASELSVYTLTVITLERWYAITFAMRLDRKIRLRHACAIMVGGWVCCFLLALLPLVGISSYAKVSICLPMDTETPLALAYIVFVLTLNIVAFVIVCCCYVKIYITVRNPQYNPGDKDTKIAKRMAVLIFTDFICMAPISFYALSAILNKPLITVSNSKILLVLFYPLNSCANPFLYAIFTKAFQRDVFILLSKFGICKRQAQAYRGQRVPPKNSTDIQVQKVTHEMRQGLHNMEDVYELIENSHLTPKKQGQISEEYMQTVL
Chain of Thyrotropin-releasing hormone receptor (Homo sapiens) (P34981 whole entry, looked up): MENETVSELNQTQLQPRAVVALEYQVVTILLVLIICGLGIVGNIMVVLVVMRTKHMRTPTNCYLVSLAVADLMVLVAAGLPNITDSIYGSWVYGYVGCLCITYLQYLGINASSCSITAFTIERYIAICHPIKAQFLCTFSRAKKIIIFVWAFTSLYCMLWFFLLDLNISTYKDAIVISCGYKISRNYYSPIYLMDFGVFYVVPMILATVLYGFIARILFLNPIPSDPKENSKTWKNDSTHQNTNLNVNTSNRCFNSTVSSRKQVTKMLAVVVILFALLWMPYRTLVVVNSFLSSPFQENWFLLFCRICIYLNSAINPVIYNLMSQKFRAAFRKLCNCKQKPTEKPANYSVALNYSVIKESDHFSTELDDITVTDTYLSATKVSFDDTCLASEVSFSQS
Chain of Progesterone receptor (Homo sapiens) (P06401 whole entry, looked up): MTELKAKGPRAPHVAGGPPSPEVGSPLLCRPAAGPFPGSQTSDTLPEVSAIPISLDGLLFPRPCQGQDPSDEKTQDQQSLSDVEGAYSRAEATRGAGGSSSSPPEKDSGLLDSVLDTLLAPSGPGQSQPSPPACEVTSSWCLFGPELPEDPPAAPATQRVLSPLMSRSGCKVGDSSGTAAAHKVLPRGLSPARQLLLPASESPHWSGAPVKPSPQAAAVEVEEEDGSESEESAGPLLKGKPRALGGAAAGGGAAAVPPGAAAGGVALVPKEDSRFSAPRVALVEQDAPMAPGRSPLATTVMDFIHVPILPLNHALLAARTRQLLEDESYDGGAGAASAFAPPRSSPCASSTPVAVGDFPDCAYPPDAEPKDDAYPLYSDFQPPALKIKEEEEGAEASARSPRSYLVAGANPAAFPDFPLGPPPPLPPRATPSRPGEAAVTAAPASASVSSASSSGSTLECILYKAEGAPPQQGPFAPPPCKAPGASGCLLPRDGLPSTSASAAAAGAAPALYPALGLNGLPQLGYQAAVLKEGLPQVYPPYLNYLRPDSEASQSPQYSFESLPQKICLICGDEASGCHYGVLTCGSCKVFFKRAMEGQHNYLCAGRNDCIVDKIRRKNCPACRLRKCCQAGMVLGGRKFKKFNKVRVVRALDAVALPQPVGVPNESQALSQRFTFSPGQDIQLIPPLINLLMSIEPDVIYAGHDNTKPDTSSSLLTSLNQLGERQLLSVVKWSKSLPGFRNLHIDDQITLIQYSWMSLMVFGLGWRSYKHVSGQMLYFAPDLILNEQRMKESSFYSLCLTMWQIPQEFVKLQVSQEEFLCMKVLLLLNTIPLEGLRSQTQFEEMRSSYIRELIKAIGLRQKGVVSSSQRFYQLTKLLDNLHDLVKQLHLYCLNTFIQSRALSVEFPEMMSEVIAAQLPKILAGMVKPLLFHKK
Chain of Estrogen receptor (Homo sapiens) (P03372 whole entry, looked up): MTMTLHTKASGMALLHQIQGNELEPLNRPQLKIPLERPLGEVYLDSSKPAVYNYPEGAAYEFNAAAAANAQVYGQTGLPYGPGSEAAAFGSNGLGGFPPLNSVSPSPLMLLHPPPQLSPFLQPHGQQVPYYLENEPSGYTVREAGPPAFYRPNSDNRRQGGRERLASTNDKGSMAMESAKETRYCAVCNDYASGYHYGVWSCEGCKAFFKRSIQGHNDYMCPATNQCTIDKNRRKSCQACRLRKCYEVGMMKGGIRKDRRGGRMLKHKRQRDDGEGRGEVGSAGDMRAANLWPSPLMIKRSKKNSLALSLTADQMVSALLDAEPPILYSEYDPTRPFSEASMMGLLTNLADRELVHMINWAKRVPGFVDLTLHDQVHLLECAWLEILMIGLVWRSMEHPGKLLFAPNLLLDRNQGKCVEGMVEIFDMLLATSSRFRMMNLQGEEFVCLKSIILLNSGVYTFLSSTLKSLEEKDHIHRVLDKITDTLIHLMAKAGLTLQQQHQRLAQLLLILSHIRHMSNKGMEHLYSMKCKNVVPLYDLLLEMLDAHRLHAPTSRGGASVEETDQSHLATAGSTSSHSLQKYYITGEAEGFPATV
Chain of Estrogen receptor beta (Homo sapiens) (Q92731 whole entry, looked up): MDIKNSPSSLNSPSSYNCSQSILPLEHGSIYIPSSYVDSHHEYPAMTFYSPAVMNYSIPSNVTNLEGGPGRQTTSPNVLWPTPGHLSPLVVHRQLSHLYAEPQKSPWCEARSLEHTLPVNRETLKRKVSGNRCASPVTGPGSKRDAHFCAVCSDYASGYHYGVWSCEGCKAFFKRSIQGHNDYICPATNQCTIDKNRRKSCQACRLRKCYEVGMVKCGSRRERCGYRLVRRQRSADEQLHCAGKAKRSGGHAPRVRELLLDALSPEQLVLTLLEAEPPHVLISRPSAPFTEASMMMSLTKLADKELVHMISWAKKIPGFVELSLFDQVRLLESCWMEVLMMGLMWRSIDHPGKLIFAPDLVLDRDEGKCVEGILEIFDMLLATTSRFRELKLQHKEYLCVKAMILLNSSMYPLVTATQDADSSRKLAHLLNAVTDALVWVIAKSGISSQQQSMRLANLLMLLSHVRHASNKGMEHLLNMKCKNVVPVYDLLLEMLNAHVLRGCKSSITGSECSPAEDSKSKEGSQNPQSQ

Structure (SMILES) | Potency [1] | Potency [2] | Potency [3] | Potency [4] | Potency [5] | outcome [6] | Potency [7] | Potency [8] | Potency [9] | Potency [10] | Potency [11] | Potency [12] | Potency [13] | Potency [14] | Potency [15] | Potency [16] | outcome [17] | Potency [18] | Potency [19]
[CH3][Hg][Cl] | 21.6 µM (active) | 60.9 µM (active) | inactive | inactive | inactive | inactive | inactive | inactive | inactive | inactive | 30.1 µM (active) | 17.3 µM (active) |  |  |  |  |  |  | 
CC(Cl)CN(C)C (stereo not drawn) | inactive | inactive | inactive | inactive | inactive | inactive | inactive | inactive |  | inactive | inactive | inactive | inactive | inactive | inactive | inactive | inactive | inactive | 
Clc1ccc(Oc2ccccc2)cc1 | inactive | inactive | inactive | inactive | inactive |  | inactive | inactive | inactive | inactive | inactive | inactive |  | inactive | inactive | inactive | inactive | inactive | 
COS(=O)(=O)c1ccc(C)cc1 | inactive | inactive | inactive | inactive | inactive | inactive | inactive |  | inactive | inactive | inactive | inactive |  | inactive | inactive | inactive | inactive | inactive | 
O=C1C=CC(=O)c2ccccc21 | 43.3 µM (active) | 21.7 µM (active) | inactive | 27.3 µM (active) | inactive |  | 30.6 µM (active) | inactive | 24.5 µM (active) | 49 µM (active) | 21.3 µM (active) | inactive |  | inactive | inactive | inactive |  | 48.6 µM (active) | 
CCOC(=O)c1ccccc1S(=O)(=O)NC(=O)Nc1nc(Cl)cc(OC)n1 | inactive | inactive | inactive | inactive | inactive | inactive | inactive | inactive | inactive | inactive |  |  |  | inactive | inactive |  | inactive | inactive | 
Cn1[nH]nnc1=S | inactive | inactive |  | inactive | inactive | inactive | inactive |  | inactive | inactive | inactive | inactive | inactive | inactive |  |  | inactive | inactive | inactive
COP(=O)(CCC(=O)NCO)OC | inactive | inactive | inactive | inactive | inactive | inactive | inactive | inactive | inactive | inactive | inactive | inactive | inactive | inactive | inactive | inactive | inactive | inactive | 
ClC1=C(Cl)C2(Cl)C3C(Cl)C(Cl)CC3C1(Cl)C2(Cl)Cl (stereo not drawn) | inactive | 43.1 µM (active) and 61.1 µM (active) | inactive | inactive | inactive |  |  | inactive | inactive | 48.8 µM (active) | inactive | inactive |  | inactive | 4.31 µM (active) and 21.7 µM (active) | 48.4 µM (active) and 61.1 µM (active) | inactive |  | 12.2 µM (active) and 27.3 µM (active)
CCC(C)(C)C(=O)OC1=C(c2ccc(Cl)cc2Cl)C(=O)OC12CCCCC2 | inactive | inactive | inactive | inactive | inactive | inactive | inactive |  | inactive |  | inactive | inactive | inactive | inactive | inactive | inactive | inactive | inactive | 
Cc1ccc(OP(=O)(Oc2ccccc2)Oc2ccccc2)cc1 | inactive |  | inactive |  | inactive | inactive | inactive | inactive | inactive | inactive | inactive | inactive | inactive | inactive | 15.6 µM (active) | inactive | inactive | inactive | 24.7 µM (active)
CC(C)OS(C)(=O)=O | inactive | inactive |  | inactive | inactive | inactive | inactive |  | inactive | inactive | inactive | inactive | inactive | inactive | inactive | inactive | inactive | inactive | inactive
